# From PubChem
# HSF1 inh – HSF1 inhibition; hit rate 0.77% among 300,000; AID 2098; NIH3T3-HGL HSE-luciferase, MG132-induced, luminescence 8 h; active compounds read low; activity change, negative = inhibition, % at 7.5 µM (by protocol);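 active means more than half of replicate wells show activity change below -50%, luminescence cut by over half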;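 further: luciferase reports HSF-1 transcriptional activity via heat shock element; 0% = median of DMSO wells and -100% = zero luminescence signal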
# HSP90 refold inh – blocks HSP90-mediated luciferase refolding in reticulocyte lysate; Rabbit reticulocyte lysate, luciferase refolding luminescence, 3 h; inhibition, % at 5.6 µM; hit rate 0.91% among 290,000; AID 1789;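 active means inhibition above the screen-wide mean plus 3 SD, computed separately per campaign, cut at about 16% in these data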;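 further: 0% = DMSO wells and 100% = 60 µM geldanamycin wells; inhibitors lower the luminescence because luciferase stays unfolded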
# AHR activator – activates the human aryl hydrocarbon receptor; AHR-responsive luciferase reporter cells, luminescence; activation, % at 5 µM; hit rate 2.5% among 320,000; in the data active means activation above about 47%;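 further: 0% = vehicle wells and 100% = reference agonist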
# NR0B1 inh – inhibitors of human orphan nuclear receptor DAX1 (NR0B1); P51843; HEK293 Gal4-DAX1 luciferase reporter, luminescence; inhibition, % at 6.75 µM; hit rate 0.99% among 340,000; AID 504766;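 active means inhibition above the mean over all tested compounds plus 3 SD, cut at about 4.2% in these data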;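 further: 0% = DAX1-transfected cells with DMSO and 100% = empty-vector control cells with DMSO; inhibition shows as a rise in luminescence from relieved DAX1 repression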
# Target sequence (P51843 207-470 limits assumed): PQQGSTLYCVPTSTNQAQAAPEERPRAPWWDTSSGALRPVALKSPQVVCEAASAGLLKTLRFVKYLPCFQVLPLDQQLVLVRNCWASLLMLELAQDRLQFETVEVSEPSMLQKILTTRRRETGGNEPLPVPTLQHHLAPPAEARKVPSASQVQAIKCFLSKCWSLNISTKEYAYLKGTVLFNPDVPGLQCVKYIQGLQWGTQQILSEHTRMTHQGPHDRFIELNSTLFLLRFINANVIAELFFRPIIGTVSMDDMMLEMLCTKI
# HSF-1 act – increases HSF-1 driven luciferase reporter signal; NIH3T3-HGL HSF-1 luciferase reporter, MG132, 8 h; 100% = twice DMSO control signal; activation, % at 9 µM; hit rate 1.7% among 300,000; AID 504408;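 active means mean replicate activation of at least 50% with a set share of replicates each reaching 50%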;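 further: 0% = median of the neutral control wells and 100% = twice that signal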
# FXN GAA850 act – increases GAA850 frataxin promoter reporter activity; HEK293 lucGAA850 FXN promoter luciferase reporter, 24 h; percent of 10 µM SAHA response; activation, % at 6 µM; hit rate 0.56% among 360,000;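 active means activation above the average of all compounds screened plus 3 SD, cutoff fixed separately per campaign, cut at about 7.5% in these data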;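 further: 0% = DMSO wells and 100% = 10 µM SAHA wells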
# * hit, by the source's call; ? = inconclusive; nt = no result shown. A selection: hits, their analogues and other compounds. The true share with any hit is near 5.9%.
SMILES,HSF1 inh,HSP90 refold inh,AHR activator,NR0B1 inh,HSF-1 act,FXN GAA850 act
Cc1ccccc1CN(C)C(=O)COC(=O)c1ccc2[nH]c(C)c(C)c2c1,nt,nt,3,-1,nt,0
Cc1ccccc1NC(=O)Nc1cc(-c2ccccc2)nn1C,4,4,7,6.6*,16,3
Cc1cccc(NC(=S)NCc2ccccn2)c1,33,-1,8,0,46,2
Cc1ccc(S(=O)(=O)c2c(N)n(Cc3ccco3)c3nc4ccccc4nc23)cc1C,50,5,3,0,73*,4
CC12CCC(C(=O)N/N=C/c3ccc(O)cc3O)(OC1=O)C2(C)C (stereo unspecified),-3,1,0,0,-1,-6
O=C(N/N=C/c1ccccc1)c1ccc(N2CCCC2=O)cc1,-22,nt,-1,-1,-14,2
O=C(Nc1cccc(-c2nc3ccccc3s2)c1)c1ccc2c(c1)OCO2,-7,2,15,0,9,-1
COC(C(=O)Nc1ccc(F)cc1F)c1ccccc1 (stereo unspecified),2,5,1,4.2*,20,0
Cc1ccc(CNS(=O)(=O)c2ccccc2[N+](=O)[O-])cc1,3,6,-2,-1,3,1
CCOc1cc(/C=C/C(=O)c2ccc(O)cc2)ccc1OCC(=O)N(C)C,28,-3,-2,-1,18,0
COc1ccc(CC(=O)OCC(=O)Nc2ccc(C(=O)Nc3ccc(OC)cc3)cc2)cc1,4,-2,3,4.2*,16,4
O=C1NCC(CN(c2ccccc2)c2ccccc2)O1 (stereo unspecified),3,1,0,6.7*,2,-1
COc1cccc(NC(=O)CSc2nc3c([nH]c4ccccc43)c(=O)n2C)c1,41,2,17,-1,95*,2
CCOC(=O)c1ccc(-c2c(-c3ccccc3OC)sc3cc4c(cc23)OCO4)cc1F,nt,nt,48*,1,nt,2
O=C(Cc1ccc([N+](=O)[O-])cc1)Nc1ccc2c(c1)OCO2,nt,-3,15,0,nt,-1
CC(=O)Oc1c(Cl)cc(Cl)cc1/C=C/c1ccc2ccccc2n1,119,-3,24,-1,161*,1
COc1ccc(/C=C2\SC(=O)N(CCC(=O)N3CCCCC3)C2=O)cc1OC,18,1,2,5.8*,?,2
O=C(OC1CCN(c2ncc(C(F)(F)F)cc2Cl)CC1)c1ccc(Cl)cc1,-6,-1,-1,0,-7,-1
COc1ccc(NC(=O)CN2C(=O)NC(C)(Cc3ccc(OC)c(OC)c3)C2=O)cc1 (stereo unspecified),nt,nt,nt,0,nt,2
O=C(C(O)c1ccc(Br)cc1)N1CCC(Nc2ccc3[nH]ncc3c2)CC1 (stereo unspecified),nt,nt,nt,nt,nt,1
COc1cccc(/C=N/NC(N)=S)c1OCc1ccccc1Cl,-8,-6,50*,0,10,-1
CN(C)c1c(F)cc(C(=O)NCc2ccccc2)cc1F,6,-2,0,4.3*,7,2
CSc1ncccc1C(=O)OCC(=O)c1cc(C)n(C)c1C,nt,nt,0,4.3*,nt,5
O=C(/C=C/Nc1ccccc1F)c1cccs1,20,-5,57*,0,?,3
COc1cc(/C=N/Nc2ccccn2)ccc1O,47,-1,27,4.3*,37,2
SMILES,HSF1 inh,HSP90 refold inh,AHR activator,NR0B1 inh,HSF-1 act,FXN GAA850 act
Oc1ccc(N=Cc2ccc(O)c(O)c2)cc1,42,0,2,1,49,-1
O=C(Nc1cc(Cl)ccc1-n1cncn1)c1ccc([N+](=O)[O-])s1,-17,0,68*,0,-26,-1
Cn1c(SCc2ccccc2)nc(C(F)(F)F)cc1=O,3,1,3,-1,17,3
O=C(CCc1ccco1)CCc1ccco1,nt,nt,nt,-1,nt,0
FC(F)(F)Oc1ccc(Nc2nc3ccccc3o2)cc1,45,7,9,3,78*,4
CC(/C=C/c1cccs1)=C\C(=O)O,38,-1,3,1,92*,1
O=c1c2c3c(sc2nc(NCCOCCO)n1Cc1ccco1)CCCCC3,-62*,3,3,2,-62,1
COc1ccc2sc(-c3ccccc3OC)c(C#CC(C)(C)O)c2c1,nt,nt,26,1,nt,1
CN(C)c1nc(Nc2ccc(Cl)cc2)nc(OCC#N)n1,-4,-1,49*,-1,-3,2
CC(=O)C1CCC2C3CCC4CC(=O)CCC4(C)C3C(C)(O)CC12C (stereo unspecified),nt,nt,nt,0,nt,2
Nc1ncnc2nn(C3OC(CO)C(O)C3O)nc12 (stereo unspecified),nt,nt,nt,2,nt,-2
CCOC(=O)C1(CCOC)CCN(C/C=C/c2ccccc2OC)CC1,4,5,7,-2,12,-2
CCOC(=O)C1(C#N)C(=O)CSC1=Nc1ccccc1Cl (stereo unspecified),nt,nt,nt,2,nt,-2
COc1ccc(C(=O)/C=C2\C(=O)Nc3ccc(Br)cc32)cc1,-5,nt,nt,0,-5,2
CCN(c1ccccc1)S(=O)(=O)c1ccc(Cl)c(NC(=O)CSc2nncs2)c1,-3,4,-1,-1,-1,1
Cn1c2ccccc2c2cc(C(=O)NNC(=O)CCl)sc21,4,1,62*,-2,12,-3
CCCn1c(C)cc(C(=O)COC(=O)c2cc(=O)[nH]c3ccccc23)c1C,nt,nt,nt,-1,nt,-1
COc1ccc(C2=CN3CCCCC3CC2=O)cc1OC (stereo unspecified),nt,nt,2,1,nt,2
O=C(NC1CCc2ccccc21)c1cc(COc2cncc(Cl)c2)on1 (stereo unspecified),11,1,55*,0,13,1
O=C(CN1CCC(NC(=O)c2ccc(Br)cc2)CC1)NCc1cccs1,nt,-3,-2,-1,nt,0
COc1cccc(N(C(=O)c2nc3nccc(C)n3n2)c2nc3ccccc3s2)c1,69,-3,30,1,121*,7
O=C(O)c1ccccc1OCc1ccccc1Br,-1,0,2,2,8,1
CCCCn1c(O)c(/C=C2\C=NN=C2c2ccccc2)sc1=S,5,0,66*,1,?,3
COc1ccc2oc(=Nc3cc(F)ccc3F)c(C(N)=O)cc2c1,34,-1,14,-1,70*,0
CCOC(=O)N1CCN(S(=O)(=O)N2CCCC(C(=O)NCc3ccccc3OC)C2)CC1 (stereo unspecified),6,-1,0,1,0,0
